Data: PubChem BioAssay (NCATS)
Results filed as inconclusive are left out. Unless noted, calls follow the shape of the dose curve; as a rule, active = well fitted curve in either direction with a large enough effect (not every such curve was filed as active); inconclusive = small, poorly fitted or top-dose-only effect, or another doubt; inactive = flat fitted curve, though single readings scatter.

Tests used:
[1] = AP1 Signaling Pathway (AID 357); conditions: ME-180 AP-1-bla reporter, EGF-induced, beta-lactamase ratio, 5 h; at 17.2 µM (top of the series) unless noted; also: % is scaled to controls: 0 for no effect and ±100 for the full control effect
Outline: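 ME-180 cells with beta-lactamase reporter under AP-1 response element, stimulated with EC50 EGF; compounds tested in titration series, 5 h at 37 °C. CCF4 substrate added 2.5 h at room temperature; 460/530 nm emission ratio gave %activity and AC50.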

[2] = NFAT Signaling Pathway (AID 444); conditions: Jurkat NFAT-bla M1, carbachol, beta-lactamase ratio, 5 h; at 17.2 µM (top of the series) unless noted;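 also: carbachol stimulus at about its EC50 of 1 µM final; % is scaled to controls: 0 for no effect and ±100 for the full control effect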
Outline: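 Read-out: CCF4 FRET ratio (460 nm/530 nm) after 1 h RT dye loading, used for %activity and AC50 from titration series. Cells: Jurkat NFAT-β-lactamase/M1 line, treated with compound plus 1 uM carbachol for 5 h, 37 °C.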

[3] = Stat Signaling Pathway (AID 446); conditions: ME-180 SIE beta-lactamase reporter, IL-6 stimulated, 5 h; at 17.2 µM (top of the series) unless noted;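 also: ME-180 cervical cancer cells given 40 pM IL-6 alongside compound; SIE-controlled beta-lactamase reporter measured as 460/530 nm FRET emission ratio; % is scaled to controls: 0 for no effect and ±100 for the full control effect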
Outline: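 Screening format detects activators and inhibitors alike: ME-180 SIE-bla cells stimulated at 40 pM IL-6 for 5 hrs with compound, then dual-emission beta-lactamase read at 405 nm excitation.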

[4] = target: Glucocorticoid receptor (Homo sapiens) (UniProt P04150); assay: GR-GFP Redistribution (AID 450;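 active = compounds whose dose series gives a full or clear partial fitted curve of increased nuclear translocation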; also: potency is read from the fitted curve at half-maximal effect)
Chain of Glucocorticoid receptor (Homo sapiens) (P04150 whole entry, looked up): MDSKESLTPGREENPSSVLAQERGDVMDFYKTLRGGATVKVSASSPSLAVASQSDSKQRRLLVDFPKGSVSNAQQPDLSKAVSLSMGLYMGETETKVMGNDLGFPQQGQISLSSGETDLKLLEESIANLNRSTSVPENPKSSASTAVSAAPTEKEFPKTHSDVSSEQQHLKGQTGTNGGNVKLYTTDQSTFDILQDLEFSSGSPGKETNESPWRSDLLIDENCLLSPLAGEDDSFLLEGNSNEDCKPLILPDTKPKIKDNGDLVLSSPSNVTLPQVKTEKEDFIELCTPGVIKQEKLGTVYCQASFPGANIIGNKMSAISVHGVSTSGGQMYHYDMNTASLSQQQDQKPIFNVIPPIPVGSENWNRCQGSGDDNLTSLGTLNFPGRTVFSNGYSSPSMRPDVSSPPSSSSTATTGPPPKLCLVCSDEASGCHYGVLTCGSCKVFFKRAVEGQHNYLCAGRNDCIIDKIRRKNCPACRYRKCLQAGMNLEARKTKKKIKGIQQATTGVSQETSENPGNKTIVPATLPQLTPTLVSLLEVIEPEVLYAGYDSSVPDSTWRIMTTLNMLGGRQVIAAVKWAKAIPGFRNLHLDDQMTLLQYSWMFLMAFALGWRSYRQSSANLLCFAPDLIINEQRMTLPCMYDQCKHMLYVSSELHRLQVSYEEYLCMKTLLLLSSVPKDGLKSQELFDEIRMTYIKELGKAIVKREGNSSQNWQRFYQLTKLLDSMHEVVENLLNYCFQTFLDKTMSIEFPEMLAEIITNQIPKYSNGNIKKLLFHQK

CCN1CCc2c(C#N)c(N3CCOCC3)nc(NCCO)c2C1
inactive: activity change, negative = inhibition [1] 0.329% | activity change, negative = inhibition [2] 3.49% | activity, negative = inhibition [3] 11.3% | Potency [4] > 20.6 µM

OC(CCCN1CCC(O)(c2ccc(Cl)cc2)CC1)c1ccc(F)cc1 (centres undefined)
inactive: activity change, negative = inhibition [1] -2.74% | activity change, negative = inhibition [2] -27.5% | activity, negative = inhibition [3] 4.61% | Potency [4] > 20.6 µM

Cc1cc(=O)oc(C)c1C(=O)NCCC1=CCCCC1
inactive: activity change, negative = inhibition [1] 12.2% | activity change, negative = inhibition [2] -27.5% | activity, negative = inhibition [3] 2.06% | Potency [4] > 20.6 µM

CCCC1C(c2ccc(OC)cc2)C(C#N)(C#N)C2(C#N)CC1(N)NC2=O (centres undefined)
inactive: activity change, negative = inhibition [1] 7.74% | activity change, negative = inhibition [2] -5.15% | activity, negative = inhibition [3] -5.79% | Potency [4] > 20.6 µM

O=C1N[C@@H](Cc2cnc[nH]2)C(=O)N2CCC[C@@H]12
inactive: activity change, negative = inhibition [1] 15.2% | activity change, negative = inhibition [2] -19.2% | activity, negative = inhibition [3] 4.85% | Potency [4] > 20.6 µM

CCCOc1ccccc1C(=O)NCCCC(=O)O
inactive: activity change, negative = inhibition [1] -0.71% | activity change, negative = inhibition [2] -4.04% | activity, negative = inhibition [3] 8.1% | Potency [4] > 20.6 µM

C=CCOc1ccc(/C(O)=C2/C(=O)C(=O)N(CCCN3CCOCC3)C2c2ccccc2)cc1 (centres undefined)
inactive: activity change, negative = inhibition [1] -4.92% | activity change, negative = inhibition [2] 12.9% | activity, negative = inhibition [3] -5.01% | Potency [4] > 20.6 µM

COc1ccc(-c2oc3ncn4nc(Cc5ccccc5)nc4c3c2-c2ccc(OC)cc2)cc1
inactive: activity change, negative = inhibition [1] -0.634% | activity change, negative = inhibition [2] -13% | activity, negative = inhibition [3] -13.3% | Potency [4] > 20.6 µM

CC1(C)Cc2c(sc3nc4n(c(=N)c23)CCC4)CO1
inactive: activity change, negative = inhibition [1] -5.14% | activity change, negative = inhibition [2] -4.64% | activity, negative = inhibition [3] 4.33% | Potency [4] > 20.6 µM

Cn1c(=O)c2c(nc(Br)n2CCSc2nc3ccccc3o2)n(C)c1=O
inactive: activity change, negative = inhibition [1] 5.24% | activity change, negative = inhibition [2] 1.98% | activity, negative = inhibition [3] 10.5% | Potency [4] > 20.6 µM

COCCNc1ncnc2c1cnn2-c1ccc(Cl)cc1
inactive: activity change, negative = inhibition [1] -9.71% | activity change, negative = inhibition [2] -10.4% | activity, negative = inhibition [3] 2.93% | Potency [4] > 20.6 µM

COCC(C)Nc1ncnc2c1cnn2-c1ccc(Cl)cc1 (centres undefined)
inactive: activity change, negative = inhibition [1] -23.7% | activity change, negative = inhibition [2] -6.38% | activity, negative = inhibition [3] -3.72% | Potency [4] > 20.6 µM

Cc1c(C2CC(=O)N(c3ccccc3)C2=O)[nH]n(-c2ccccc2)c1=O (centres undefined)
inactive: activity change, negative = inhibition [1] -2.21% | activity change, negative = inhibition [2] -3.65% | activity, negative = inhibition [3] 1.65% | Potency [4] > 20.6 µM

CCNC(=O)COn1c(SCC(=O)NCC)nc2ccccc2c1=O
inactive: activity change, negative = inhibition [1] -9.03% | activity change, negative = inhibition [2] 9.09% | activity, negative = inhibition [3] 8.5% | Potency [4] > 20.6 µM

Cn1c(=O)n(CC(=O)Nc2ccccc2)c2ccccc21
inactive: activity change, negative = inhibition [1] -5.57% | activity change, negative = inhibition [2] -4.15% | activity, negative = inhibition [3] -7.48% | Potency [4] > 20.6 µM

COc1cccc(C2/C(=C(\O)c3ccc4c(c3)OCCO4)C(=O)C(=O)N2CCCN(C)C)c1OC (centres undefined)
inactive: activity change, negative = inhibition [1] 4.3% | activity change, negative = inhibition [2] 5.21% | activity, negative = inhibition [3] 4.4% | Potency [4] > 20.6 µM

NC(=O)c1cc(-c2ccccc2)nc(Oc2ccccc2)n1
inactive: activity change, negative = inhibition [1] -14.4% | activity change, negative = inhibition [2] -25.9% | activity, negative = inhibition [3] -5.87% | Potency [4] > 20.6 µM

COc1ccc(-c2c3c([nH]c(=S)c2C#N)CCC3)cc1
inactive: activity change, negative = inhibition [1] 22.9% | activity change, negative = inhibition [2] -5.23% | activity, negative = inhibition [3] -7.04% | Potency [4] > 20.6 µM

COC(=O)c1ccccc1NC(=O)C1COc2ccccc2O1 (centres undefined)
inactive: activity change, negative = inhibition [1] -7.17% | activity change, negative = inhibition [2] -19.3% | activity, negative = inhibition [3] 2.58% | Potency [4] > 20.6 µM

COc1ccccc1C1/C(=C(/O)c2ccc(C)cc2)C(=O)C(=O)N1CCN1CCOCC1 (centres undefined)
inactive: activity change, negative = inhibition [1] -9.75% | activity change, negative = inhibition [2] 19.8% | activity, negative = inhibition [3] 1.99% | Potency [4] > 20.6 µM

COc1ccc(C2N3CC4(C)CN2CC(C)(C3)C4O)cc1OC (centres undefined)
inactive: activity change, negative = inhibition [1] 9.87% | activity change, negative = inhibition [2] -5.44% | activity, negative = inhibition [3] 15.4% | Potency [4] > 20.6 µM

CC1(C)Cc2c(C#N)c(SCCC#N)nc(N3CCOCC3)c2CS1
inactive: activity change, negative = inhibition [1] -12.8% | activity change, negative = inhibition [2] 3.6% | activity, negative = inhibition [3] -3.44% | Potency [4] > 20.6 µM

O=C(NCCN1CCOCC1)c1ccc(=O)oc1
inactive: activity change, negative = inhibition [1] 4.3% | activity change, negative = inhibition [2] 8.89% | activity, negative = inhibition [3] 4.33% | Potency [4] > 20.6 µM

CC(=O)Nn1cnc2c(c1=O)C1(CCCC1)Cc1ccccc1-2
inactive: activity change, negative = inhibition [1] -8.59% | activity change, negative = inhibition [2] -0.355% | activity, negative = inhibition [3] 10.3% | Potency [4] > 20.6 µM

O=C(CN1C(=O)c2ccccc2C1=O)NCc1ccccn1
inactive: activity change, negative = inhibition [1] -3.27% | activity change, negative = inhibition [2] 16.6% | activity, negative = inhibition [3] 10.5% | Potency [4] > 20.6 µM

O=C(NCc1ccccn1)c1ccc(=O)oc1
inactive: activity change, negative = inhibition [1] 5.8% | activity change, negative = inhibition [2] -2.94% | activity, negative = inhibition [3] 8.81% | Potency [4] > 20.6 µM
